VACV Venus inh = vaccinia inhibition (Venus reporter). Vaccinia virus Venus reporter expression, fluorescence. Potency, µM (series often up to 36.5 µM), inactives show at the highest dose activity change, negative = inhibition, most hits filed as inhibitors. 0.46% of 330,000 active. AID 720580; calls by dose curve; tested in A549 cells; also: % is scaled to controls: 0 for no effect and ±100 for the full control effect; nearly all actives have a fitted effect of over 30% in size
SARS PLP yeast = inhibitors of SARS-CoV papain-like protease in yeast; S. cerevisiae expressing SARS-CoV PLpro, growth rescue; Potency, µM (doses to about 32.9 µM), for inactives: at the top dose activity, positive = growth rescue, hits mostly activators; 0.19% of 330,000 active; calls by dose curve; also: 0% is about no effect; nearly all actives have a fitted effect of over 55% in size
AMA1 RON2 block = AMA1-RON2 (P. falciparum) interaction inhibition. AID 720542. Potency, µM (doses to about 58.2 µM), without a hit: at the highest dose activity change, negative = inhibition, actives largely listed as inhibitors. AlphaScreen AMA1-biotinylated RON2 peptide binding. 0.2% of 360,000 active;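 also: 0% = vehicle wells and -100% = peptide control; nearly all actives have a fitted effect of over 45% in size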
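AMA1 (3D7) with his tag at 25 nM final met compounds first, then biotinylated RON2 peptide at 25 nM; detection used donor plus acceptor beads, 10 µg/mL apiece, read by AlphaScreen after 30 min at room temperature.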
VACV mCherry inh = inhibitors of vaccinia virus infection (mCherry reporter signal). 0.63% of 310,000 active. Potency, µM (doses to about 36.5 µM), without a hit: at the top dose activity change, negative = inhibition, hits mostly inhibitors. AID 720579. Vaccinia virus mCherry reporter infection, fluorescence; calls by dose curve; tested in A549 cells; also: % is scaled to controls: 0 for no effect and ±100 for the full control effect; nearly all actives have a fitted effect of over 35% in size
AmpC inh detg = blocks E. coli AmpC beta-lactamase in detergent assay | Potency, µM (titrated, usually from 114 µM), inactives show top-dose activity change, negative = inhibition, most hits filed as inhibitors | AmpC hydrolysis of nitrocefin, absorbance 480 nm, 0.01% Triton | 0.041% of 370,000 active;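 also: 0% = no-compound wells and -100% = no-enzyme wells; nearly all actives have a fitted effect of over 25% in size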
Target sequence (P00811 whole entry, looked up): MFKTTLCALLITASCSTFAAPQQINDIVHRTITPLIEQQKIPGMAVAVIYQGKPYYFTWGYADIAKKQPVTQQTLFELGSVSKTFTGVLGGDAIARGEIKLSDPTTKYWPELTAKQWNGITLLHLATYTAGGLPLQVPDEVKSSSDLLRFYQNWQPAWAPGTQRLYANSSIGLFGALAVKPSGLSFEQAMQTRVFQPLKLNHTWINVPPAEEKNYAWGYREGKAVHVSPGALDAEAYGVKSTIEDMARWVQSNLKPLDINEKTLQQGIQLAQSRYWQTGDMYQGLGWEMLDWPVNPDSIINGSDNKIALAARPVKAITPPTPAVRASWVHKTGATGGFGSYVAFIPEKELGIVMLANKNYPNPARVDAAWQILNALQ
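AmpC (5.3 nM in the dispensed reagent) in 20 mM phosphate pH 7.0 with 0.01% (detergent screen) or 0.0001% Triton X-100 was preincubated with compounds for 15 min at room temperature. Nitrocefin was then added from an 800 uM solution, and hydrolysis was followed at 480 nm.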
AmpC inh no detg = AmpC beta-lactamase inhibition without detergent. P00811. AmpC nitrocefin hydrolysis, absorbance 480 nm, 0.0001% Triton. Potency, µM (doses to about 57.1 µM), without a hit: top-dose activity change, negative = inhibition, hits mostly inhibitors. 0.52% of 330,000 active. AID 485341;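 also: plate controls were no compound for no effect and no enzyme for full effect; nearly all actives have a fitted effect of over 20% in size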
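AmpC (5.3 nM in the dispensed reagent) in 20 mM phosphate pH 7.0 with 0.01% (detergent screen) or 0.0001% Triton X-100 was preincubated with compounds for 15 min at room temperature. Nitrocefin was then added from an 800 uM solution, and hydrolysis was followed at 480 nm.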
Numbers without * were called inactive; i = inactive; ? = inconclusive; / = no result given; [ ] = another dose, or the depositor's remark. Sampled rows, rich in hits. Any-hit rate of the full collection: about 1.3%. Unless noted, calls follow the shape of the dose curve; as a rule, active = well fitted curve in the direction sought with a large enough effect; inconclusive = small, poorly fitted or top-dose-only effect, or another doubt; inactive = no such curve, though single readings can be large; an effect the other way counts as inactive or inconclusive. Potency is read from the fitted curve at half-maximal effect.

SMILES	VACV Venus inh	SARS PLP yeast	AMA1 RON2 block	VACV mCherry inh	AmpC inh detg	AmpC inh no detg
Cc1ccc(C(=O)CSc2nnc(-c3ccco3)o2)o1	10µM*	-3%	-1%	?	-7%	-16%
CCOC(=O)Nc1ccc2c(c1)C(=NNC(N)=S)c1ccccc1-2	16µM*	/	44%	11µM*	/	/
CC1Oc2ccccc2N(CC(=O)NCCc2ccccc2)C1=O (stereo not given)	-2%	7%	4%	-14%	40µM*	-2%
CCCCCCCCCCCCCCCC[n+]1cccc2ccccc21	10µM*	-96%	-2%	10µM*	-5%	177%
Cn1cc(/C=C2/SC(=O)N(CC(=O)Nc3ccc4c(c3)OCO4)C2=O)c2ccccc21	-12%	-3%	0%	i	-11%	-21%
C=CCN1c2ccc(Br)cc2C(=O)CS1(=O)=O	-8%	2%	-1%	-1%	-1%	4µM*
Cc1cccnc1-c1cccc2c1OC(CNC(=O)Cc1c(C)noc1C)C2 (stereo not given)	0%	/	/	-10%	/	/
O=c1oc2ccccc2c(O)c1Cc1c(O)c2ccccc2oc1=O	-10%	/	/	-12%	/	/
O=c1ccc2cc3c4c(c2o1)CCCN4CCC3	13%	0%	-13%	-15%	-3%	-40%
N#C/C(=C/c1ccc(Br)s1)C(=O)NCCc1c[nH]c2ccccc12	-20%	10%	-22%	-4%	-1%	-26%
CCc1ccccc1N1CC23C=CC(O2)C(C(=O)O)C3C1=O (stereo not given)	1%	4%	2%	0%	1%	3.5µM*
OCCN(Cc1ccccc1)Cc1ncccc1O	-4%	/	54%	-1%	/	/
O=C(OCc1ccccc1)/C(=C/c1cccc2ccccc12)NC(=O)c1ccccc1	-25%	22%	-15%	-25%	-10%	-29%
C[C@@H]1CN(Cc2ccc3c(c2)CN(Cc2cccc4c2OCO4)CCO3)C[C@H](C)O1	0%	/	/	-14%	/	/
COc1cccc(-c2sc3ccccc3c2-c2ccc(OCCN3CCCC3)cc2)c1	13µM*	-4%	?	?	/	47%
COc1ccc(CNS(=O)(=O)c2ccc(-c3cc(C(F)(F)F)on3)s2)cc1OC	?	/	/	-15%	-7%	/
Cc1cccc2cc(CNCCCN3CCCC3=O)c(N3CCN4CCCC4C3)nc12 (stereo not given)	-19%	/	/	i	/	/
Clc1cccc(Cl)c1-c1nnc2ccc(N3CCOCC3)nn12	-19%	5%	7%	-11%	2%	0.5µM*
CS(=O)(=O)Nc1ccccc1C(=O)Nc1ccccc1C(=O)N1CCCC1	-8%	5%	-7%	-10%	-6%	2%
Cn1cc(CNCc2cnc3ccccn23)c(-c2ccc(Oc3ccccc3)cc2)n1	-22%	0%	28µM*	?	4%	158%
COc1cc(=O)n2c(c1C(=O)NCc1ccco1)CCN(C(=O)c1cccnc1SC)CC2	2%	/	/	-4%	/	/
CC(=O)OC1CC[C@@]2(C)C3CC(=O)[C@]4(C)C(C(C)=O)=CCC4C3CC[C@H]2C1 (stereo not given in full)	0%	/	/	i	/	/
COc1ccccc1CN1CCOc2ccc(CN3CCC(Oc4cccnc4)CC3)cc2C1	2%	/	/	-20%	/	/
O=C(CSC1=NS(=O)(=O)c2ccccc21)Nc1ccccc1	10µM*	-6%	10%	13µM*	?	-29%
Nc1cccc(-c2c[nH]c3ncc(-c4cccnc4)cc23)c1	10µM*	/	-26%	?	/	/
SMILES	VACV Venus inh	SARS PLP yeast	AMA1 RON2 block	VACV mCherry inh	AmpC inh detg	AmpC inh no detg
COc1ccc(C2c3[nH]c4ccccc4c3CCN2C(=O)c2ccc(=O)n(C)n2)c(F)c1 (stereo not given)	-12%	-2%	0%	?	-7%	198%
CCOC(=O)C(C)Oc1cccc2c(=O)n(CC(=O)Nc3cccc(OC)c3)ccc12 (stereo not given)	3%	4%	-5%	-12%	?	7.1µM*
Cc1ccc2c(CC(=O)N3CCOc4ccc(CN5C[C@@H](C)O[C@@H](C)C5)cc4C3)cc(=O)oc2c1	-11%	/	/	-6%	/	/
O=C(Cn1cnc2c(NCc3ccccc3)ncnc21)NCCCc1ccccc1	-20%	-3%	6%	-12%	/	-16%
O=C(NC(=S)NCCSc1ccccc1)c1cccnc1	-16%	10µM*	29%	-18%	0%	-6%
O=S(=O)(Nc1ccc(O)c2ccccc12)c1ccc(Br)cc1	/	-9%	/	/	-3%	11µM*
O=C1CC(C(=O)N2CCOc3ccc(CN4CCC(Oc5cccnc5)CC4)cc3C2)c2ccccc21 (stereo not given)	2%	/	/	-10%	/	/
COC(=O)C1=C(C)N(Cc2ccccc2)C(=NCCc2c[nH]c3ccccc23)N[C@H]1c1cccc(F)c1	13µM*	-7%	-30%	?	/	-2%
Cc1nnc(SC(=O)N2c3ccccc3Sc3ccccc32)s1	?	18%	-17%	10µM*	-1%	34%
COC(=O)CC1NCCc2cc(OC)c(OC)cc21 (stereo not given)	/	1%	-7%	/	-14%	-12%[11.4 µM]
Cc1cccc(CC(=O)Nc2cc(C)c3c(=O)oc4ccccc4c3n2)c1	-18%	2%	7%	-7%	?	-14%
Cc1c2c(=O)n(-c3nc4ccccc4s3)nc-2cc(O)n1Cc1ccccc1	/	2%	71%	/	0%	16µM*
CN(C)c1ccc(/C=C/C=C2/C=Cc3ccccc32)cc1	-13%	/	/	1%	/	/
COc1ccc(-c2nnc(SCC(=O)c3ccc(C)o3)o2)cc1	?	1%	7%	28µM*	-2%	-10%
COC(=O)c1cccc(C(=O)NCc2nc(-c3ccccc3NC(C)=O)oc2C)c1	8%	/	/	-7%	/	/
CC(O)(COc1ccccc1)c1ccc2c(c1)CN(Cc1cccc3ncccc13)CCO2 (stereo not given)	-4%	/	/	-19%	/	/
Nc1c(C(=O)O)ccc2c1C(=O)c1ccccc1C2=O	226%	-11%	-20%	3%	0%	-29%
COc1ccc(C(=O)N/N=C/c2ccc(OC(=O)c3cccc4ccccc34)c([N+](=O)[O-])c2)cc1	-15%	-11%	15%	i	-8%	28µM*
CCOC(=O)CCCCC(=O)c1[nH]c(=O)[nH]c1CN1CCOCC1	2%	-2%	9.5µM*	-3%	-10%	-17%
O=C(COC(=O)c1ccccc1C(=O)c1ccc(Cl)c([N+](=O)[O-])c1)NC1CC1	10µM*	6%	14%	?	-6%	4%
Cc1cccc(CNCCn2cc(C(=O)Nc3ccccc3)nn2)c1	-16%	/	/	-15%	/	/
Cc1c(Nc2ncnc3c2cnn3-c2ccccc2)c(=O)n(-c2ccccc2)n1C	-12%	2%	-10%	0%	5%	0.14µM*
COc1cccc(Cn2ncc3c4sc(B(O)O)cc4n(C)c3c2=O)c1	/	-7%	/	/	1.1µM*	2.2µM*

Bioassay records from PubChem BioAssay.
